From PubChem
SENP6 block: blocks the human protease SENP6 | Q9GZR1 | Recombinant SENP6 catalytic domain, aminoluciferin luminescence | inhibition, % at 10 µM | 330,000 tested, 1.8% active | AID 2599;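 active = inhibition above about 50% at the single tested dose, limit read from the data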;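 also: plate controls were DMSO wells with enzyme for no effect and DMSO wells lacking enzyme for full effect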
Target sequence (Q9GZR1 628-1112 limits assumed): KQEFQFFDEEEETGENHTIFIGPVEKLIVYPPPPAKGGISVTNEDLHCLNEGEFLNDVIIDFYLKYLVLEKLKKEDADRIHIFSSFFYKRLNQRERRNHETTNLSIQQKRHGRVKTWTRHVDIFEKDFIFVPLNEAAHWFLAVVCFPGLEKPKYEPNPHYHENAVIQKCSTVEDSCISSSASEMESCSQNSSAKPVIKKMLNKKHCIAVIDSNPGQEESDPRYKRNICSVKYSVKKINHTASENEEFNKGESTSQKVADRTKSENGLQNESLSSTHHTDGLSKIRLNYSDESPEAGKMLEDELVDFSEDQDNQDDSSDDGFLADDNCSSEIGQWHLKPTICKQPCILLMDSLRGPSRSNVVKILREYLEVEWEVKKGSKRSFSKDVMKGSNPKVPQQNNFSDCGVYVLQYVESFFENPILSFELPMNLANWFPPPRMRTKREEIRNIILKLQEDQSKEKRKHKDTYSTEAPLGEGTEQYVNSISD
SENP8 block-1: SENP8 protease inhibition | 330,000 tested, 1.2% active | inhibition, % at 10 µM | AID 2540 | purified SENP8, Z-RLRGG-aminoluciferin cleavage, luminescence | Q96LD8; in the data active = inhibition above about 50%
Platelet DG rel: platelet dense granule release activity | human platelet-rich plasma, SFLLRN dense granule ATP release, luminescence | inhibition, %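 (compounds screened at 7.5 µM in platelet-rich plasma)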 | 300,000 tested, 0.22% active;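 active = mean replicate score, as percent of positive control, at or above 50; inconclusive = mean below 50 but at least one replicate at or above 50; inactive = mean and every replicate below 50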
HSP90 inh: HSP90 refolding inhibition in rabbit reticulocyte lysate | luciferase refolding luminescence, 3 h | inhibition, % at 5.6 µM | 290,000 tested, 0.91% active | AID 1789;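 active = inhibition above the screen-wide mean plus 3 SD, computed separately per campaign, cut at about 16% in these data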;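 also: 0% = DMSO wells and 100% = 60 µM geldanamycin wells; inhibitors lower the luminescence because luciferase stays unfolded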
SENP7 block: SENP7 protease inhibition; Q9BQF6; recombinant SENP7, Z-RLRGG-aminoluciferin luminescence, 40 min; inhibition, % at 5 µM; 330,000 tested, 1.5% active; AID 434973;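 active = inhibition above about 50% at the single test dose, limit read from the data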;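 also: plate controls were DMSO with enzyme for no effect and no enzyme buffer wells for full effect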
SENP8 block-2: inhibitors of human SENP8 protease | inhibition, % at 20 µM | recombinant SENP8, Nedd8 substrate fluorescence | 360,000 tested, 0.64% active | Q96LD8; in the data active = inhibition mostly above about 40%, no sharp cut-off; inactive = mostly below about 27%
HSP90 confirm: confirmation of HSP90 inhibitors; 2,300 tested, 64% active; rabbit reticulocyte lysate, luciferase refolding luminescence, 3 h; shares compounds with HSP90 inh; AID 1846; inhibition, % at 5.9 µM; in the data active = inhibition above about 18%;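 also: 0% = vehicle wells and 100% = reference inhibitor wells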
luciferase ctr: blocks native firefly luciferase in HSP90 counter-screen; shares compounds with HSP90 inh; purified native firefly luciferase, luminescence; inhibition, % at 5.9 µM; 2,300 tested, 48% active;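 active = inhibition above the mean inhibition of all tested sample wells plus 3 SD, cut at about 10% in these data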;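 also: 0% = DMSO with luciferase and 100% = wells lacking luciferase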
SENP8 conf-1: human SENP8 inhibition, confirmed; shares compounds with SENP7 block; Recombinant SENP8, Z-RLRGG-aminoluciferin luminescence, 60 min; inhibition, % at 12.5 µM; 6,200 tested, 40% active;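 active = mean inhibition across replicates above about 50%, limit read from the data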
SENP6 conf: confirmation of human SENP6 protease inhibitors; shares compounds with SENP7 block; 6,200 tested, 58% active; recombinant SENP6, Z-RLRGG-aminoluciferin luminescence; inhibition, % at 12.5 µM
SENP7 conf: confirmation of human SENP7 protease inhibitors; shares compounds with SENP7 block; recombinant SENP7, Z-RLRGG-aminoluciferin luminescence, 40 min; inhibition, % at 12.5 µM; 6,200 tested, 69% active
Casp3 SENP sel: selectivity test for SENP inhibitors: human caspase-3 inhibition. shares compounds with SENP7 block. purified caspase-3, Z-DEVD-aminoluciferin luminescence, 60 min. inhibition, % at 12.5 µM. 6,200 tested, 60% active. AID 488918;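 active = mean inhibition above about 50%, limit read from the data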;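 also: plate controls were enzyme with DMSO for no effect and wells without caspase-3 for full effect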
Target sequence (P42574 28-227 limits assumed): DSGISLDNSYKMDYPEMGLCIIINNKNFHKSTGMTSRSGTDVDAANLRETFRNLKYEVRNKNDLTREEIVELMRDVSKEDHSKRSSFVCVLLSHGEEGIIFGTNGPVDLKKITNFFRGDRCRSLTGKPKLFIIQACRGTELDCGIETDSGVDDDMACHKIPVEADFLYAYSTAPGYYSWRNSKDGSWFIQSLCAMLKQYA
Luc interf: counter-screen for SENP inhibitors: luminescence interference; shares compounds with SENP7 block; inhibition, % at 12.5 µM; 6,200 tested, 39% active; Pre-incubated SENP8/Z-RLRGG-aminoluciferin, luciferase luminescence interference; AID 488919;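 active = mean inhibition above about 50% when retested at one dose, limit read from the data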;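 also: plate controls were DMSO wells with completed reaction for no effect and substrate without enzyme for full effect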
SENP8 conf-2: confirmation of human SENP8 protease inhibitors | 1,400 tested, 15% active | purified SENP8, Nedd8-AMC/pro-Nedd8 cleavage fluorescence, 30 min | inhibition, % at 25 µM | shares compounds with SENP8 block-2 | AID 624319; in the data active = inhibition mostly above about 39%, no sharp cut-off; inactive = mostly below about 34%
Starred values were filed as active, the others as inactive; ? = inconclusive; . = no result given. Compounds with a hit are over-represented: about 2.8% of the library has one in this group of screens.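 The calls were made as follows, unless noted: active = mean inhibition above about 50% in the one-dose retest (limit read from the data); inactive = the rest.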

SMILES	SENP6 block	SENP8 block-1	Platelet DG rel	HSP90 inh	SENP7 block	SENP8 block-2	HSP90 confirm	luciferase ctr	SENP8 conf-1	SENP6 conf	SENP7 conf	Casp3 SENP sel	Luc interf	SENP8 conf-2
O=C1NC(=O)/C(=C\c2ccc(OCc3cnc(Cl)s3)cc2)S1	35	29	1	-2	3	-6	.	.	.	.	.	.	.	.
CC(C)n1ncc2c(C(=O)NCC(=O)Nc3ccccc3Br)cc(C3CC3)nc21	-3	-16	.	.	-10	-490	.	.	.	.	.	.	.	.
CC1CCN(S(=O)(=O)c2ccc(C(=O)N3CCCC3C(=O)O)cc2)CC1 (stereo unspecified)	0	-7	.	.	4	-1	.	.	.	.	.	.	.	.
Cc1c(NC(=O)C(C)OC(=O)c2ccc([N+](=O)[O-])s2)c(=O)n(-c2ccccc2)n1C (stereo unspecified)	58*	54*	8	4	15	48*	.	.	47	79*	28	7	-16	73*
COc1ccc2[nH]c(-c3ccc(C)cc3)cc(=O)c2c1	81*	77*	14	25*	73*	-477	56*	33*	51*	81*	95*	92*	2	.
COCCN(Cc1ccco1)C(=O)Cn1ncc2c(=O)oc3ccccc3c21	8	8	-3	-7	-7	36	.	.	.	.	.	.	.	.
Cc1ccc(S(=O)(=O)Nc2ccccc2)cc1[N+](=O)[O-]	.	.	.	.	.	17	.	.	.	.	.	.	.	.
Cc1[nH][nH]c(=O)c1C(c1ccc(-c2ccc(Cl)c(Cl)c2)o1)c1c(C)[nH][nH]c1=O	24	6	0	18*	-4	74*	0	0	.	.	.	.	.	63*
CCS(=O)(=O)c1ccc2oc(SCC(=O)NC3CCCC(C)C3C)nc2c1 (stereo unspecified)	-4	6	-4	5	1	-4	.	.	.	.	.	.	.	.
Cn1c(C=O)c(C#Cc2ccccc2)c2ccccc21	0	0	.	.	6	-478	.	.	.	.	.	.	.	.
COCCn1c(C)cc(C(=O)COC(=O)c2n[nH]c3ccccc23)c1C	71*	82*	-2	44*	86*	21	66*	69*	94*	94*	100*	92*	87*	.
O=C(COc1ccccc1)NCC(=O)N1CCCCCC1	-2	6	.	.	-1	3	.	.	.	.	.	.	.	.
Cc1c(C=Nc2ccc(S(=O)(=O)N(C)C)cc2)c(O)[nH]c(=O)c1C#N	0	-1	-7	.	7	-28	.	.	.	.	.	.	.	.
CSc1ccccc1C(=O)Nc1cc(C)cc(C)c1	19	-5	5	-2	3	28	.	.	.	.	.	.	.	.
CCOC(=O)c1c(N)sc(C(=O)Nc2ccc3c(c2)OCO3)c1C	97*	92*	56*	41*	98*	1	69*	59*	10	98*	103*	96*	96*	.
O=C(Nc1ccnn1C1CCN(CCCc2ccccc2)CC1)c1ccccc1Cl	-15	0	1	5	18	11	.	.	.	.	.	.	.	.
C/C(=N\Nc1nncc2ccccc12)c1cccc(OC(F)F)c1	97*	89*	36	25*	100*	26	40*	23*	68*	75*	82*	75*	15	.
COc1ccc(C2=C(Nc3ccc(C)cc3)c3ccccc3C2=O)cc1	1	-2	7	3	10	23	.	.	.	.	.	.	.	.
COc1ccc2c(c1)Cc1sc(NC(C)=O)nc1-2	81*	73*	6	32*	62*	67*	2	-10	-8	52*	76*	54*	29	66*
O=C(c1ccc([N+](=O)[O-])cc1)N(Cc1ccc(Cl)cc1Cl)N1C(=O)CCCC1=O	3	3	3	0	0	6	.	.	.	.	.	.	.	.
Nc1ccc(Cc2ccc(N)c(O)c2)cc1O	.	.	.	24*	.	48*	14	-6	.	.	.	.	.	12
CCc1cc[n+](C2=C([O-])c3ccccc3C(=O)/C2=N\S(=O)(=O)c2cccs2)cc1	84*	53*	3	8	47	90*	.	.	36	80*	49	22	3	.
COc1ccc(-c2nn3c(=O)c(C)nnc3s2)cc1	1	0	1	-4	-3	-194	.	.	.	.	.	.	.	.
C[n+]1cccc2c(Br)ccc([O-])c21	95*	93*	4	19*	87*	117*	3	-2	11	40	17	6	-1	69*
COc1cc(Br)c(C(=O)c2nccc3cc(OC)c(OC)cc23)cc1OC	90*	95*	1	42*	92*	113*	19*	-3	.	.	.	.	.	101*
SMILES	SENP6 block	SENP8 block-1	Platelet DG rel	HSP90 inh	SENP7 block	SENP8 block-2	HSP90 confirm	luciferase ctr	SENP8 conf-1	SENP6 conf	SENP7 conf	Casp3 SENP sel	Luc interf	SENP8 conf-2
c1ccc(-c2n[nH]c(-c3ccccn3)n2)cc1	61*	32	18	4	64*	41*	.	.	51*	51*	86*	83*	64*	11
O=c1cc(-c2ccc(Cl)cc2)[nH][nH]1	11	-2	0	29*	7	43*	4	-12	.	.	.	.	.	33
COc1ccc(-c2cc(=O)[nH][nH]2)cc1	17	2	2	34*	10	42*	-4	-12	.	.	.	.	.	28
N/C(=N\OC(=O)/C=C/c1ccccc1)c1ccccn1	95*	88*	33	19*	96*	-2	15	73*	89*	90*	100*	94*	93*	.
COc1cc(NC(=O)N[C@@H](Cc2c[nH]c3ccccc23)C(=O)O)c(C(=O)O)cc1OC	-2	2	-5	12	-4	-190	.	.	.	.	.	.	.	.
CCc1ccc2oc(-c3ccc(OC)cc3)cc(=Nc3cccc(C(=O)O)c3)c2c1	-1	86*	6	24*	97*	-437	10	3	83*	85*	95*	79*	63*	.
O=C(NC(=S)Nc1cccc2c(O)cccc12)c1ccccc1[N+](=O)[O-]	48	35	1	35*	6	47*	9	4	.	.	.	.	.	15
Cc1cc(N2CCCCC2)n2ncc(-c3ccccc3)c2n1	50*	29	-13	37*	53*	-484	50*	54*	36	43	75*	32	24	.
O=c1cc(-c2cccc([N+](=O)[O-])c2)[nH][nH]1	5	1	0	24*	11	43*	0	-3	.	.	.	.	.	-1
